Source: PubChem BioAssay (several laboratories)
Mcl1 Noxa PPI = Mcl-1/Noxa binding inhibitors, primary screen, biochemical, TR-FRET, 1536-well; AID 1022, 2008; TR-FRET Mcl-1/Noxa peptide binding, 2 h; inhibition, % at 21.7 µM; Induced myeloid leukemia cell differentiation protein Mcl-1 (Homo sapiens), Q07820; 220,000 compounds, 1.5% hits;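 active = compounds that cut the protein-peptide binding signal by more than 50% relative to plate controls in a single-dose test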;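 also: His-tagged Mcl-1 with rhodamine Noxa BH3 peptide and terbium anti-His antibody; 0% = Mcl-1 plus Noxa peptide wells and 100% = peptide-only wells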
Target sequence (Q07820 whole entry, looked up): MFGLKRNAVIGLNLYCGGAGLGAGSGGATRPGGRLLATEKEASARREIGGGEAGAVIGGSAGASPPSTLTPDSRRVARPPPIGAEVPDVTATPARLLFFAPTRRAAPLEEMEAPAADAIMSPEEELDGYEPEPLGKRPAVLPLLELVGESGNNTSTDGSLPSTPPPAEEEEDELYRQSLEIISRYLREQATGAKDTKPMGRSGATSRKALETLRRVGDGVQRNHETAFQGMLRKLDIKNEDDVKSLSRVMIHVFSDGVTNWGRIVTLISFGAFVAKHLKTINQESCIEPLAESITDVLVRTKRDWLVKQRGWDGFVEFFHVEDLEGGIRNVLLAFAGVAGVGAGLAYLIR
Mcl-1 Bim block = inhibitors of Bim peptide binding to Mcl-1, primary screen, biochemical, bead-based flow cytometry, multiplex; Induced myeloid leukemia cell differentiation protein Mcl-1 (Homo sapiens), Q07820; Bim peptide-Mcl-1 binding; inhibition, % at 10 µM; 190,000 compounds, 0.1% hits; AID 1009, 2008; in the data active = inhibition above about 40%;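 also: 0% = no compound tracer wells and 100% = peptide blocker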
Mcl1-Bid inh = Mcl-1/Bid binding inhibitors, primary screen, biochemical, TR-FRET, 1536-well; TR-FRET Mcl-1/Bid-Dy647 peptide binding; inhibition, % at 21.7 µM; 220,000 compounds, 0.97% hits; AID 1021, 2008;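 active = compounds that cut the binding signal by more than half at the single screening dose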;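 also: His-tagged Mcl-1 with europium anti-His antibody binding Bid BH3 peptide; 0% = Mcl-1 plus peptide wells and 100% = peptide-only wells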
NCF1 inh = p47phox/p22phox peptide binding inhibitors, primary screen, biochemical, uHTS, NADPH oxidase regulatory subunit; 220,000 compounds, 0.53% hits; inhibition, % at 24.7 µM; fluorescence polarization, 2 h; Neutrophil cytosol factor 1 (Homo sapiens), P14598; AID 1274, 2008;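 also: 0% = p47phox with labelled peptide and 100% = labelled peptide alone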
eIF4E-4G inh = eIF4E–eIF4G protein interaction inhibitors, primary screen, biochemical, uHTS, TR-FRET, eIF4GI fragment; TR-FRET eIF4E-eIF4GI(517-606) binding, 2 h; 220,000 compounds, 0.37% hits; Eukaryotic translation initiation factor 4E (Mus musculus) + Eukaryotic translation …; AID 782, 2007; inhibition, % at 21.7 µM;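 also: 0% = full FRET control wells and 100% = background wells lacking eIF4GI fragment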
14-3-3 Bad PPI = inhibitors of 14-3-3 zeta/Bad binding, primary screen, biochemical, TR-FRET, bovine 14-3-3 zeta. TR-FRET 14-3-3zeta/Dy647-pBad peptide displacement, 1 h. inhibition, % at 21.7 µM. 220,000 compounds, 0.71% hits;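 active = inhibition above about 70%, limit read from the data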;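 also: 0% = full 14-3-3 plus peptide FRET controls and 100% = background without 14-3-3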
Target sequence (P63103 whole entry, looked up): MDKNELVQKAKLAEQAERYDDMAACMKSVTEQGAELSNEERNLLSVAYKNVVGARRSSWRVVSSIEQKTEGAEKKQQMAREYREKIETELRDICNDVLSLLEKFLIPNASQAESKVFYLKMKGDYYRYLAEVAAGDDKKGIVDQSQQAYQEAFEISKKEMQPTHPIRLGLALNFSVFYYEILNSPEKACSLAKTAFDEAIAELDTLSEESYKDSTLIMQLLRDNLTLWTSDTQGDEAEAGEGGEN
Starred values were filed as active, the others as inactive; . = not tested or not shown. Only some compounds are listed: those with a hit (about 3.3% of all), similar ones and a draw of the others.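 The calls were made as follows, unless noted: active = inhibition above about 30% (limit read from the data); inactive = the rest.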

SMILES	Mcl1 Noxa PPI	Mcl-1 Bim block	Mcl1-Bid inh	NCF1 inh	eIF4E-4G inh	14-3-3 Bad PPI
O=C(Nc1ccccc1Cl)c1cnccn1	83*	1	-23	12	-11	-2
NNC(=S)Nc1cc(S(=O)(=O)N2CCOCC2)ccc1N1CCOCC1	7	0	-45	-11	-1	94*
Cc1cc(O)c(/C=N/Nc2ccc(Cl)cc2)c(=O)o1	8	-4	-55	-27	7	-1
N=C1/C(=C/c2cccn2Cc2ccc(Cl)cc2)C(=O)N=C2SC=CN12	36	-1	54*	22	7	25
CCOC(=O)C1CCN(Cc2ccc(Cl)c(Cl)c2)CC1	20	-3	10	-12	4	28
CN(C)S(=O)(=O)c1cccc(NC(=O)COC(=O)c2c[nH]c(=O)[nH]c2=O)c1	10	-2	-7	-2	2	-5
NC(=O)CC[C@@H]1NC(=O)[C@H](CO)NC(=O)c2cc([N+](=O)[O-])cc(I)c2NCCC[C@@H](C(N)=O)NC(=O)[C@H](Cc2ccc(O)cc2)NC1=O	62*	0	41	-13	-1	5
O=C1CC(C(F)(F)F)=NN1	4	.	-41	5	-3	-6
CCN(CCNC(=O)C1CCN(c2nnc(-n3cccc3)s2)CC1)c1ccccc1	20	-2	-24	-8	3	-3
NS(=O)(=O)c1ccc(N/N=C/c2ccc(O)c(O)c2O)c([N+](=O)[O-])c1	37	.	95*	14	78*	89*
CN1CCN(c2ccc(CNS(=O)(=O)c3ccc(Cl)cc3)cc2)CC1	24	.	-10	-7	-1	-3
COC(=O)c1ccc(NS(=O)(=O)c2cccc3cccnc23)cc1	9	3	-5	49*	-5	-5
CN1CCN(CCC(=O)N2c3ccccc3Sc3ccc(C(F)(F)F)cc32)CC1	19	5	15	-10	-3	80*
O=C(O)c1ccc(N/N=C/c2ccc(-c3cc(Cl)ccc3Cl)o2)cc1	111*	.	62*	-25	6	14
COc1ccc(NC(=O)CN2CCN(c3ccccc3F)CC2)cc1	11	-7	-14	-15	5	3
COc1ccc(/C=C(\C#N)C(=O)NCCc2ccccc2)cc1OCc1ccccc1	22	-1	-14	2	-33	13
COc1ccc(Oc2nnc(-c3ccc(C)cc3)c3ccccc23)cc1	-32	-5	-27	-1	0	89*
O=C(Cc1cccs1)Nc1nnc(CCc2ccccc2)s1	10	2	0	-12	5	5
CCc1nnc(NC(=O)c2ccc3nc(CC)c(CC)nc3c2)s1	6	-2	-22	-37	5	-7
COc1ccccc1N1CCN(C(=O)c2ccc(CS(=O)(=O)c3ccccc3OC)o2)CC1	20	-1	-26	-18	-2	-14
O=C(Nc1nc2c(s1)CN(Cc1ccccc1)CC2)c1c(F)cccc1F	17	-1	-2	-10	-1	-2
O=C(Nc1cccc(-c2nc3ncccc3o2)c1)c1sc2ccccc2c1Cl	38	2	18	67*	-104	57
O=C(CCS(=O)(=O)c1ccccc1)Nc1ccccc1F	-7	0	-37	7	1	-1
O=C(CN1CCN(c2ccc(O)cc2)CC1)Nc1cc([N+](=O)[O-])ccc1Cl	99*	2	-2	25	3	49
Cc1cc(C)c(S(=O)(=O)N(C)CC(N)=O)c(C)c1	-8	0	-20	63*	3	-15
SMILES	Mcl1 Noxa PPI	Mcl-1 Bim block	Mcl1-Bid inh	NCF1 inh	eIF4E-4G inh	14-3-3 Bad PPI
Cc1noc(C)c1C(=O)N1CCC2(CC1)Oc1ccc(F)cc1C(=O)C21CC(c2ccc(Cl)cc2)=NO1 (centres undefined)	9	.	-27	-2	-5	-6
O=C(NCCNC1CCN(Cc2ccccc2)CC1)c1cccs1	7	-1	8	-2	-12	71*
N#CC1(NC(=O)CN2CCc3ccccc3C2)CCCC1	-7	-3	-8	-2	0	2
O=[N+]([O-])c1c(Nc2ccccn2)cc(Cl)c2nonc12	57*	.	-39	-8	-8	-1
CCc1ccc(OCc2nnc(SCCN3CCOCC3)n2CC)cc1	34	-1	58*	-11	4	66
CCN1CCN(c2cc(C)c3cc(NC(=O)c4ccc(Br)o4)ccc3n2)CC1	20	0	-43	-47	6	5
O=C(C1=C[C@@H](c2csc3ccccc23)C[C@@H](OCc2ccc(CO)cc2)O1)N1CCN(Cc2ccc3c(c2)OCO3)CC1	-12	0	97*	-18	-1	-1
Cc1cc(/C=C2\Sc3ccccc3N2C)cc(C)[n+]1CC1CCCO1 (centres undefined)	2	2	-19	-2	4	-9
CCn1c(=N)c(S(=O)(=O)c2ccc(C)cc2)cc2c(=O)n3ccccc3nc21	-3	5	-6	20	1	-1
N#Cc1cnn(-c2cccc(Cl)c2)c1N	-7	2	-7	-3	1	-17
CCOC(=O)N1CCC(NC(=O)c2ccc3c(c2)sc2nc(-c4ccccc4)cn23)CC1	-17	-2	-32	-17	.	.
Cn1c(N)c(C(=O)COC(=O)c2cc(C(F)(F)F)nc3ccccc23)c(=O)n(Cc2ccccc2)c1=O	10	-2	2	-79	3	4
O=C(Nc1ccc2ncccc2c1)c1cc(Cl)ccc1Cl	25	0	-6	1	1	0
CC(C)(CC(=O)O)CC(=O)NCc1c(Cl)cccc1Sc1ccc(Cl)cc1	10	.	4	-9	1	-6
CC(C)CCNCC1OCc2ccccc2CO1	6	-6	-45	0	6	9
Cn1c(=O)c2c(nc(OCc3ccc4c(c3)OCO4)n2Cc2ccccc2Cl)n(C)c1=O	3	-4	51*	15	-14	4
C/C(O)=C(/C=Nc1ccccc1)C(=O)Nc1ccccc1	6	0	9	12	-2	2
Cc1ccccc1NC(=O)Cn1nnc2sc3c(c2c1=O)CC(C)(C)OC3	6	.	-5	0	2	4
C/C(=N\Nc1ccc(C(=O)O)cc1)c1ccc2c(c1)Nc1ccccc1S2	87*	.	57*	-18	12	10
O=C(CSc1nnc(-c2cccnc2)n1C1CCCCC1)NC1CCCC1	56*	-3	-26	-7	-3	-7
